Test results published in PubChem BioAssay AID463173 (ICCB-Longwood Screening Facility, Harvard Medical School, 2010).
In all, about 52,000 compounds went through this assay and about 4,300 (8.3%) were called active. For the sample, actives were picked, then their nearest neighbours and some compounds at random. Unmarked numbers belong to inactive results. Rule as the data show it: active = survival mostly below about 52% (no sharp cut-off); inactive = mostly above about 56%.

Tested on: DeltatarO mutant
Assay: growth inhibition of S. aureus wild type versus tarO mutant, primary screen, teichoic acid synthesis inhibitors, RN4220, OD600 (AID 463173)
Settings: OD600, 18 h, active compounds read low, screened at 18.75 µg/mL (by protocol)

| SMILES | survival |
| --- | --- |
| O=C(Cn1c(=O)c2ccccc2n(CC(=O)Nc2ccc(F)cc2F)c1=O)NCCc1ccccc1 | 81% |
| O=C(c1ccccc1)N1CCN(S(=O)(=O)c2ccccc2)CC1 | 68% |
| Cc1ccc(NC(=O)CSCc2cc(=O)c3ccccc3[nH]2)c(C)c1 | 116% |
| CCCSc1ncc(Cl)c(C(=O)Nc2nc3ccc(C)cc3s2)n1 | 49% (active) |
| CCc1ccc(NC(=O)c2ccc(F)c(S(=O)(=O)N(C)C3CCCCC3)c2)cc1 | 84% |
| CCOC(=O)c1c(C)oc2nc(C)nc(NCC3CCN(Cc4ccc(C)cc4)CC3)c12 | 91% |
| CCc1ccc(CSc2nc(-c3ccccc3OC)nc3c2Cc2c(CO)cnc(C)c2O3)cc1 | 90% |
| COc1ccc(CCN2C(=O)CN=C2Nc2ccc(F)cc2)cc1OC | 78% |
| COc1ccc(Nc2ncnc3sc4c(c23)CCCC4)cc1 | 69% |
| N#Cc1cc2c(cc1C#N)Oc1ccccc1O2 | 103% |
| Cn1nnnc1SCCCNCc1ccc(-c2ccc(Br)cc2)o1 | 32% (active) |
| COc1cccc(Cc2nc3ccccc3nc2SCC(=O)N2CCCCC2C)c1 (stereo unspecified) | 79% |
| Cc1ccc(-n2c(=O)c3ccc(C(=O)NCc4ccco4)cc3n(Cc3ccccc3Cl)c2=O)cc1 | 99% |
| COc1cccc(NC(=O)Cn2c(=O)n(CC(=O)NCCc3ccccc3)c(=O)c3sccc32)c1 | 45% (active) |
| O=C(Nc1ccc2nsnc2c1)C1CC1 | 89% |
| CCN(CCCNC(=O)c1cc2cc3cc(OC)ccc3nc2s1)c1ccccc1 | 53% (active) |
| CCCNC(=O)N1CCCN(S(=O)(=O)c2ccc3c(ccn3CC)c2)CC1 | 79% |
| CN(C)CCCNc1c2c(nc3cc(-c4cccc(F)c4)nn13)CCC2 | 103% |
| CCN1C(=C(C#N)C#N)C=Cc2cc(C)ccc21 | 70% |
| Cn1c(=O)n(CCCc2ccccc2)c(=O)c2c1nc1n2CCN1c1ccccc1 | 75% |
| CCCCn1c(CCCNC(=O)c2cccc(C)c2)nc2ccccc21 | 55% |
| CCNS(=O)(=O)c1cccs1 | 96% |
| N#Cc1cc2nc3c(nc2cc1C#N)-c1cccc2cccc-3c12 | 85% |

| SMILES | survival |
| --- | --- |
| O=C(c1cc2c(s1)-c1ccccc1OC2)N1CCN(c2ccccc2F)CC1 | 41% (active) |
| CC1CCc2c(sc3nnn(CCCCOc4ccc(Cl)cc4)c(=O)c23)C1 (stereo unspecified) | 107% |
| CCCN1C(=O)CC(C(=O)OC)=C1C | 81% |
| COc1ccc(OCc2nc3ccccc3n2C(C)c2ccccc2)cc1 (stereo unspecified) | -15% (active) |
| CN(C(=O)c1ccccc1)C1CCS(=O)(=O)C1 (stereo unspecified) | 90% |
| COc1ccc2c(c1)c1c(c(=O)n(CCc3ccccc3)c(=O)n1Cc1cccc(Cl)c1)n2C | 76% |
| CCCCCSc1ncnc2c1sc1nc(N3CCOCC3)c3c(c12)CCCC3 | 69% |
| COc1ccccc1NC(=O)c1sc2cccc(Cl)c2c1Cl | 64% |
| CCn1cc2nc(SCc3cc(C)ccc3C)n(CCc3ccccc3)c(=O)c2n1 | 67% |
| CC(C)c1ccc(NC(=O)C2CCN(C(=O)c3ccc(F)cc3)CC2)cc1 | 61% |
| COc1cc(Cl)c(C)cc1NC(=O)c1cc2c(s1)-c1c(C)cccc1OC2 | 90% |
| CCN(CC)CCOC(=O)c1ccc(NC(=O)c2cc3cc(OC)ccc3oc2=O)cc1 | 73% |
| COc1cc(C2c3c(-c4c(C)cc(C)cc4O)n[nH]c3C(=O)N2Cc2ccco2)cc(OC)c1OC (stereo unspecified) | 67% |
| COc1ccc(N(CC(=O)NCCc2ccc(C)cc2)S(=O)(=O)c2c(C)nn(C)c2C)cc1 | 71% |
| CC(=O)N1CCC(N(Cc2ccc(C)o2)C(=O)Nc2ccc(C)cc2)CC1 | 96% |
| Cc1ccc(NC(=O)Cn2c(=O)n(CC(=O)NCCc3ccccc3)c(=O)c3ccccc32)cc1 | 89% |
| O=C(CSc1nc2ccncc2[nH]1)Nc1ccccc1C(F)(F)F | 87% |
| O=C(Nc1nnc(S(=O)(=O)N2CCCCC2)s1)c1ccc(Cl)cc1 | 37% (active) |
| Cc1cccc(NC(=O)CSc2nnc3[nH]c(=O)cc(C)n23)c1C | 75% |
| Cc1ccc(Nc2nc3ccccc3nc2-n2nc(C)cc2C)c(Cl)c1 | 70% |
| COC(=O)CNC(=O)Nc1cc(C(=O)NCc2ccc(C)cc2)ccc1N1CCCC1 | 76% |
| Cc1ccc(C(=O)NCC(=O)OCc2cc(=O)n3ccsc3n2)cc1 | 74% |
| CCN1CCN(CCCNC(=O)c2cc3c(=O)n(C)c4ccccc4c3s2)CC1 | 79% |

| SMILES | survival |
| --- | --- |
| COc1ccc(-n2nc3c(N4CCC(C(=O)NCCc5ccccc5)CC4)nnc(C)c3c2C)cc1 | 85% |
| Cc1ccccc1OCc1ccc(-c2nc(C#N)c(N3CCC(C(N)=O)CC3)o2)o1 | 38% (active) |
| CCOc1ccc(N2C(=O)N(Cc3ccc(C)cc3C)c3ccccc3S2(=O)=O)cc1 | 94% |
| COc1cccc(C(=O)N(Cc2nc(-c3ccc(Cl)cc3)no2)C(C)C)c1OC | 66% |
| O=C(CCSCc1cnn(-c2ccccc2)c1-n1cccc1)NCc1ccc(Cl)cc1 | 63% |
| CN1CCN(C(c2cccc(Br)c2)c2sc3nc(-c4ccco4)nn3c2O)CC1 (stereo unspecified) | 70% |
| COc1cccc(NC(=O)CSc2nc3ccc(NC(=O)c4cccs4)cc3s2)c1 | 65% |
| Cc1cccc(Cc2c(C)nc3nc(SCc4ccccc4Cl)nn3c2C)c1 | -9% (active) |
| CCc1ccccc1NC(=O)Nc1ccc2snnc2c1 | 41% (active) |
| Cc1ccc(Cn2c(CO)cnc2SCC(=O)NCc2ccccc2Cl)cc1 | 73% |
| COc1ccc(CNC(=O)c2cc3c(-c4ccccc4F)nn(C)c3s2)c(OC)c1 | 101% |
| COc1ccc(CN(Cc2ccco2)C(=O)c2cc3ccccc3oc2=O)c(OC)c1 | 40% (active) |
| Cn1cc(-c2cc3n(n2)CCC(=O)N3CCCC(=O)NCc2ccc(Cl)cc2)c2ccccc21 | 122% |
| CCOC(=O)c1c(NC(=O)CCCOc2ccc(C)cc2)sc2c1CCC(C)C2 (stereo unspecified) | 10% (active) |
| Cc1ccc(N(Cc2cccs2)C(=O)c2ccc(OC(C)C)cc2)cc1 | 95% |
| O=C(CN1C(=O)COc2ccc(S(=O)(=O)N3CCOCC3)cc21)N1CCN(c2cccc(C(F)(F)F)c2)CC1 | 93% |
| COc1cc(OC)cc(-c2cc3nc(-c4ccccc4)cc(N4CCN(c5ccccc5)CC4)n3n2)c1 | 101% |
| Cc1ccc(NC(=O)c2ccc(NC(=O)N3CCSc4ncccc43)cc2)cc1Cl | 109% |
| COc1ccccc1OCC(=O)N1CCC(c2nc3ccccc3o2)CC1 | 0% (active) |
| O=C1CS/C(=N\N2CCOCC2)N1Cc1ccccc1 | 84% |
| Cc1ccc(NC(=O)CCCn2c(=O)c3cccn3c3cccnc32)c(C)c1 | 87% |
| COc1ccc(N2CC(NC(=O)c3ccco3)CC2=O)cc1OC (stereo unspecified) | 89% |
| Cc1cc(C)cc(OCC(=O)Nc2ccc(-c3nc4ccccc4o3)cc2)c1 | 51% |

| SMILES | survival |
| --- | --- |
| CCN(c1ccccc1)S(=O)(=O)c1nnc(NC(=O)C(C)Oc2ccccc2)s1 (stereo unspecified) | 43% |
| CCCCn1c(SCC(=O)Nc2ccc(OCC)cc2)nc2ccsc2c1=O | 130% |
| CCCCCn1c(CCCNC(=O)c2cccc(C)c2)nc2ccccc21 | 51% |
| CCn1cc(C(=O)O)c(=O)c2cc(F)c(N3CCN(C(=O)c4ccccc4F)CC3)cc21 | 3% (active) |
| CCc1ccc(NC(=O)C(CC)n2nnc(C(=O)OC)c2C(=O)OC)cc1 (stereo unspecified) | -3% (active) |
| CCC(=O)N1CCc2cc(Br)cc(S(=O)(=O)CCC(=O)NCCc3ccc(Cl)cc3)c21 | 70% |
| Cc1c(C)n(Cc2ccc(F)cc2)c2ccc(C(=O)N3CCN(c4ccc(Cl)cc4)CC3)cc12 | 83% |
| Cc1ccccc1NCc1nc2ccccc2n1CCOc1ccccc1 | 0% (active) |
| Cc1cc(F)ccc1Nc1nc2ccccc2n2nnnc12 | 111% |
| Cc1nc2nc(SCC(=O)O)nn2c(C)c1Cc1c(F)cccc1Cl | 93% |
| O=C(CSc1nccn1Cc1ccc(Cl)cc1)Nc1nc2ccccc2s1 | 32% (active) |
| COc1cccc(Cn2c(SCC(=O)N3CCN(c4ccc(F)cc4)CC3)nc3ccccc32)c1 | 66% |
| COc1cc(CNc2ccc3[nH]c(=O)[nH]c3c2)cc(Cl)c1OCc1ccccc1F | 78% |
| CCCCN(C)C(=O)c1ccc2c(c1)N(Cc1cccc(Cl)c1)C(=O)c1ccccc1S2=O (stereo unspecified) | 99% |
| O=S(=O)(c1ccc(Cl)cc1)c1nc(-c2cccs2)oc1SCc1ccc(F)cc1 | 67% |
| COc1cccc(CNC(=O)Cc2c(C(=O)O)c(C)cn2C)c1 | 8% (active) |
| CCOC(=O)c1cc2ccccc2[nH]c1=O | 82% |
| CCc1ccccc1N1C(=O)N(CC(=O)c2ccc(Cl)cc2)c2ccccc2S1(=O)=O | 82% |
| Cc1cc(C)cc(NC(=O)C(=O)NCC(c2cccnc2)N2CCOCC2)c1 (stereo unspecified) | 107% |
| CCc1nn(-c2ccccc2)c2nc(-c3ccc(O)cc3)c3cc(OC)c(OC)cc3c12 | 74% |
| O=c1ccc2cc(S(=O)(=O)Nc3ccc(OC(F)(F)F)cc3)ccc2[nH]1 | 91% |
| N#Cc1nc(-c2ccc(COc3ccccc3)o2)oc1NCc1cccnc1 | 44% (active) |
